Measurements: PubChem BioAssay (EPA / NIEHS)
Active and inactive are the calls of the source. Rule for the calls: active = hit-call score of the fitted dose curve at least 0.9, where 1 is the maximum; inactive = score below 0.9.

Key:
[1] = read-out: Tissue plasminogen activator (tPA), PLAT (gene 5327); experiment: BSK_BE3C_tPA: BioMAP Diversity Plus: BE3C Assay for Tissue plasminogen activator (tPA) Biomarker Activity (AID 2283041); details: primary human bronchial epithelial cells; actives raise or lower the signal;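 for outcome: tPA level quantified by ELISA one day after compound addition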
In short: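 Human primary bronchial epithelial cells were dosed with chemical and tPA biomarker levels measured by ELISA 24 hours later. Activity was fitted bidirectionally against DMSO as negative control and baseline.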

[2] = read-out: Interleukin-8 (IL8), CXCL8 (gene 3576); experiment: BSK_CASM3C_IL8: BioMAP Diversity Plus: CASM3C Assay for Interleukin-8 (IL8) Biomarker Activity (AID 2283042); details: primary human coronary artery smooth muscle cells; actives raise or lower the signal;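 note: IL-8 protein level quantified by ELISA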
[3] = read-out: Human Leukocyte Antigen - DR isotype (HLADR), HLA-DRA (gene 3122); experiment: BSK_CASM3C_HLADR: BioMAP Diversity Plus: CASM3C Assay for Human Leukocyte Antigen - DR isotype (HLADR) Biomarker Activity (AID 2283043); details: primary human coronary artery smooth muscle cells; actives raise or lower the signal;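 note: cell-surface HLA-DR protein level quantified by ELISA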
[4] = read-out: Macrophage colony-stimulating factor (MCSF), CSF1 (gene 1435); experiment: BSK_CASM3C_MCSF: BioMAP Diversity Plus: CASM3C Assay for Macrophage colony-stimulating factor (MCSF) Biomarker Activity (AID 2283044); details: primary human coronary artery smooth muscle cells; actives raise or lower the signal;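 note: M-CSF protein amount quantified by ELISA after 24 h exposure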
[5] = read-out: Low-density lipoprotein receptor (LDLR), LDLR (gene 3949); experiment: BSK_CASM3C_LDLR: BioMAP Diversity Plus: CASM3C Assay for Low-density lipoprotein receptor (LDLR) Biomarker Activity (AID 2283045); details: primary human coronary artery smooth muscle cells; actives raise or lower the signal;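 note: LDLR protein level on the cell surface quantified by ELISA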
[6] = read-out: Monocyte Chemoattractant Protein-1 (MCP1), CCL2 (gene 6347); experiment: BSK_CASM3C_MCP1: BioMAP Diversity Plus: CASM3C Assay for Monocyte Chemoattractant Protein-1 (MCP1) Biomarker Activity (AID 2283046); details: primary human coronary artery smooth muscle cells; actives raise or lower the signal;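 note: MCP-1 level quantified by ELISA 24 h after dosing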
[7] = BSK_CASM3C_Proliferation: Cell Proliferation Assessment in the BioMAP Diversity Plus: CASM3C Assay (AID 2283047); details: primary human coronary artery smooth muscle cells;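 note: sulforhodamine B total protein stain as relative cell number at 560 nm; sub-confluent cells exposed 48 h before staining; fitted both ways against DMSO so gain or loss of cell number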
[8] = read-out: Monokine induced gamma interferon (MIG), CXCL9 (gene 4283); experiment: BSK_CASM3C_MIG: BioMAP Diversity Plus: CASM3C Assay for Monokine induced gamma interferon (MIG) Biomarker Activity (AID 2283048); details: primary human coronary artery smooth muscle cells; actives raise or lower the signal;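 note: MIG protein level measured by ELISA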
[9] = read-out: serum amyloid A (SAA), SAA1 (gene 6288); experiment: BSK_CASM3C_SAA: BioMAP Diversity Plus: CASM3C Assay for serum amyloid A (SAA) Biomarker Activity (AID 2283049); details: primary human coronary artery smooth muscle cells; actives raise or lower the signal;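 note: SAA protein level quantified by ELISA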
[10] = BSK_CASM3C_SRB: Viability Assessment in the BioMAP Diversity Plus: CASM3C Assay (AID 2283050); details: primary human coronary artery smooth muscle cells;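 note: total protein by SRB staining as cytotoxicity measure in parallel cultures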
[11] = read-out: Thrombomodulin, THBD (gene 7056); experiment: BSK_CASM3C_Thrombomodulin: BioMAP Diversity Plus: CASM3C Assay for Thrombomodulin Biomarker Activity (AID 2283051); details: primary human coronary artery smooth muscle cells; actives raise or lower the signal;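 note: thrombomodulin protein level measured by ELISA 24 h after dosing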
[12] = read-out: Tissue Factor, F3 (gene 2152); experiment: BSK_CASM3C_TissueFactor: BioMAP Diversity Plus: CASM3C Assay for Tissue Factor Biomarker Activity (AID 2283052); details: primary human coronary artery smooth muscle cells; actives raise or lower the signal;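 note: cell surface tissue factor protein level read by ELISA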
[13] = read-out: Interferon-gamma inducible Protein 10 (IP10), CXCL10 (gene 3627); experiment: BSK_hDFCGF_IP10: BioMAP Diversity Plus: hDFCGF Assay for Interferon-gamma inducible Protein 10 (IP10) Biomarker Activity (AID 2283053); details: primary human foreskin fibroblasts; actives raise or lower the signal
In short: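 Human foreskin fibroblast primary cells (hDFCGF system) were dosed with chemical and assayed at 24 h; IP-10 measured by ELISA. Activity fitted bidirectionally relative to DMSO negative control as baseline.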

[14] = read-out: Urokinase-type plasminogen activator receptor (uPAR), PLAUR (gene 5329); experiment: BSK_CASM3C_uPAR: BioMAP Diversity Plus: CASM3C Assay for Urokinase-type plasminogen activator receptor (uPAR) Biomarker Activity (AID 2283054); details: primary human coronary artery smooth muscle cells; actives raise or lower the signal;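 note: cell-surface uPAR protein level quantified by ELISA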
[15] = read-out: Vascular cell adhesion molecule 1 (VCAM1), VCAM1 (gene 7412); experiment: BSK_CASM3C_VCAM1: BioMAP Diversity Plus: CASM3C Assay for Vascular cell adhesion molecule 1 (VCAM1) Biomarker Activity (AID 2283055); details: primary human coronary artery smooth muscle cells; actives raise or lower the signal;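 note: VCAM-1 protein level quantified by ELISA on the cells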
[16] = read-out: Collagen III, COL3A1 (gene 1281); experiment: BSK_hDFCGF_CollagenIII: BioMAP Diversity Plus: hDFCGF Assay for Collagen III Biomarker Activity (AID 2283056); details: primary human foreskin fibroblasts; actives raise or lower the signal
In short: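 Response relative to DMSO, fitted in both directions, reflects ELISA-measured collagen III in human primary skin fibroblasts 24 h after compound addition.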

[17] = read-out: Epidermal growth factor receptor (EGFR), EGFR (gene 1956); experiment: BSK_hDFCGF_EGFR: BioMAP Diversity Plus: hDFCGF Assay for Epidermal growth factor receptor (EGFR) Biomarker Activity (AID 2283057); details: primary human foreskin fibroblasts; actives raise or lower the signal
In short: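 Primary human foreskin fibroblasts were exposed to compound for 24 h, after which cell-surface EGFR was quantified by ELISA. Activity was fitted bidirectionally against the DMSO negative control as baseline.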

[18] = read-out: Interleukin-8 (IL8), CXCL8 (gene 3576); experiment: BSK_hDFCGF_IL8: BioMAP Diversity Plus: hDFCGF Assay for Interleukin-8 (IL8) Biomarker Activity (AID 2283058); details: primary human foreskin fibroblasts; actives raise or lower the signal
In short: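 Fibroblast monolayers (human foreskin, hDFCGF) received test chemical for 24 h before ELISA detection of IL-8; either increases or decreases relative to DMSO count as activity.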

[19] = BSK_hDFCGF_Proliferation: Cell Proliferation Assessment in the BioMAP Diversity Plus: hDFCGF Assay (AID 2283059); details: primary human foreskin fibroblasts;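 note: curves fitted for both rise and fall of signal versus DMSO baseline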
In short: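 Primary human foreskin fibroblasts, sub-confluent; […]; 10% TCA fix, 0.1% SRB stain, A560 total protein. Gain/loss fitted bidirectionally vs DMSO control.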

[20] = read-out: Macrophage colony-stimulating factor (MCSF), CSF1 (gene 1435); experiment: BSK_hDFCGF_MCSF: BioMAP Diversity Plus: hDFCGF Assay for Macrophage colony-stimulating factor (MCSF) Biomarker Activity (AID 2283060); details: primary human foreskin fibroblasts; actives raise or lower the signal
In short: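 fibroblasts (human foreskin, primary), 24 h post-dose; M-CSF by ELISA; bidirectional fit, DMSO = baseline.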

## CC(C)(C)CC(C)(C)c1ccc(O)cc1
[1]
  AC50: 13.2 µM (active)
[2]
  AC50: 30.3 µM (active)
[3]
  AC50: 11.2 µM (active)
[4]
  AC50: 11.3 µM (active)
[5]
  AC50: 16 µM (active)
[6]
  AC50: 11.9 µM (active)
[7]
  AC50: 10.1 µM (active)
[8]
  AC50: 26.4 µM (active)
[9]
  AC50: 10.7 µM (active)
[10]
  AC50: 13.7 µM (active)
[11]
  AC50: 33.8 µM (active)
[12]
  AC50: 10 µM (active)
[13]
  AC50: 9 µM (active)
[14]
  AC50: 14.8 µM (active)
[15]
  AC50: 12 µM (active)
[16]
  AC50: 8.27 µM (active)
[17]
  AC50: 20 µM (active)
[18]
  AC50: 10.6 µM (active)
[19]
  AC50: 8.07 µM (active)
[20]
  AC50: 7.74 µM (active)

## O=C(OC1CCCCC1)c1ccccc1C(=O)OC1CCCCC1
[1]
  AC50: 8.39 µM (active)
[2]
  outcome: inactive
[3]
  outcome: inactive
[4]
  outcome: inactive
[5]
  AC50: 34.2 µM (active)
[6]
  outcome: inactive
[7]
  AC50: 33.4 µM (active)
[8]
  outcome: inactive
[9]
  outcome: inactive
[10]
  AC50: 20.9 µM (active)
[11]
  AC50: 20.9 µM (active)
[12]
  AC50: 33 µM (active)
[13]
  AC50: 13.4 µM (active)
[14]
  outcome: inactive
[15]
  outcome: inactive
[16]
  AC50: 5.33 µM (active)
[17]
  AC50: 20.9 µM (active)
[18]
  AC50: 34.9 µM (active)
[19]
  AC50: 10.2 µM (active)
[20]
  AC50: 11 µM (active)

## O=[N+]([O-])c1ccc2c3c(cccc13)CC2
[1]
  outcome: inactive
[2]
  outcome: inactive
[3]
  outcome: inactive
[4]
  outcome: inactive
[5]
  outcome: inactive
[6]
  outcome: inactive
[7]
  outcome: inactive
[8]
  outcome: inactive
[9]
  outcome: inactive
[10]
  outcome: inactive
[11]
  outcome: inactive
[12]
  outcome: inactive
[13]
  outcome: inactive
[14]
  outcome: inactive
[15]
  outcome: inactive
[16]
  outcome: inactive
[17]
  outcome: inactive
[18]
  outcome: inactive
[19]
  AC50: 27.7 µM (active)
[20]
  AC50: 10.6 µM (active)

## CC(C)CCCCCCOC(=O)c1ccccc1C(=O)OCCCCCCC(C)C
[1]
  outcome: inactive
[2]
  outcome: inactive
[3]
  outcome: inactive
[4]
  outcome: inactive
[5]
  outcome: inactive
[6]
  outcome: inactive
[7]
  outcome: inactive
[8]
  outcome: inactive
[9]
  outcome: inactive
[10]
  outcome: inactive
[11]
  outcome: inactive
[12]
  AC50: 0.0332 µM (active)
[13]
  outcome: inactive
[14]
  outcome: inactive
[15]
  outcome: inactive
[16]
  outcome: inactive
[17]
  outcome: inactive
[18]
  outcome: inactive
[19]
  outcome: inactive
[20]
  outcome: inactive

## O=C(O)C(Cl)(Cl)Cl
[1]
  outcome: inactive
[2]
  outcome: inactive
[3]
  outcome: inactive
[4]
  outcome: inactive
[5]
  outcome: inactive
[6]
  outcome: inactive
[7]
  outcome: inactive
[8]
  outcome: inactive
[9]
  outcome: inactive
[10]
  outcome: inactive
[11]
  outcome: inactive
[12]
  outcome: inactive
[13]
  outcome: inactive
[14]
  outcome: inactive
[15]
  outcome: inactive
[16]
  outcome: inactive
[17]
  outcome: inactive
[18]
  outcome: inactive
[19]
  outcome: inactive
[20]
  outcome: inactive
